From PubChem
Only a selection was taken, and hits are over-represented in it overall.
ASM inhibitor: human S-ASM enzyme inhibition; hit rate 0.006% among 340,000; AID 504937; placental ASM, HMU-PC fluorogenic substrate, 60 min; Potency, µM (titrated, usually from 57.5 µM), inactives show at the highest dose activity change, negative = inhibition, hits mostly inhibitors; also: potency is read from the fitted curve at half-maximal effect
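qHTS format. ASM enzyme prepared from human placenta hydrolyses the fluorogenic substrate HMU-PC0 (9 uM final) over 60 min at 37 °C after a 10 min compound preincubation.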
ClpP mod: qHTS Assay for Activators of ClpP | ATP-dependent Clp protease proteolytic subunit (Bacillus subtilis (strain 168)), P80244 | purified B. subtilis ClpP, FRET peptide cleavage, 20 min | Potency, µM (series often up to 57.5 µM), for the others: top-dose activity change, negative = active | hit rate 1.9% among 340,000 | AID 651965, 2013; active = well fitted falling curve with a large enough effect; inconclusive = small, poorly fitted or top-dose-only effect; inactive = no such curve, though single readings can be large or run the other way; also: potency is read from the fitted curve at half-maximal effect; the source files actives as falling curves though it sought activators and does not explain the sign; nearly all actives have a fitted effect of over 65% in size
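FRET quenching reversal measured ClpP activation: 10 microg/mL B. subtilis ClpP at pH 8 with the FRET-FV decapeptide, read at 430 nm after 320 nm excitation. The 20-min minus 0-min signal was scaled between DMSO/no-enzyme wells and ADEP (5.8 microM final).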
RGS4 inhibitor: blocks human RGS4-accelerated GTP hydrolysis; P49798; Transcreener GDP fluorescence polarization, RGS4-accelerated GTP hydrolysis; Potency, µM (doses to about 114 µM), for inactives: at the highest dose activity change, negative = inhibition, usual class: inhibitors; hit rate 0.039% among 390,000; also: potency is read from the fitted curve at half-maximal effect; % is scaled to controls: 0 for no effect and ±100 for the full control effect; nearly all actives have a fitted effect of over 75% in size
Target sequence (P49798 whole entry, looked up): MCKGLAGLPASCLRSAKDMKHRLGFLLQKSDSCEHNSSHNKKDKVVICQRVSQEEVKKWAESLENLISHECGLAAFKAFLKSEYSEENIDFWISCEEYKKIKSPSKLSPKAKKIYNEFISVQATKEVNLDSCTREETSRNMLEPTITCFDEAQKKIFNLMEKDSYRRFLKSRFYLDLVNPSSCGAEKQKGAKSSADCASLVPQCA
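MLSMR compounds (23 nl, pin-transferred) preincubated 10 min at room temperature with a 500nM (2x) first reagent, then RGS4 at 900nM (2x) plus Transcreener GDP mix added; fluorescence polarization (620/688 nm) read before and after 90 min at 30 °C.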
Mito fusion act: inhibitors of mitochondrial division or activators of mitochondrial fusion | Potency, µM (titrated, usually from 46.1 µM), without a hit: at the highest dose growth rescue (activation), usual class: activators | hit rate 0.23% among 320,000 | S. cerevisiae fusion-defective mutant growth rescue, CellTiterGlo 48 h; also: potency is read from the fitted curve at half-maximal effect; % of control where 0% means no effect; nearly all actives have a fitted effect of over 45% in size
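Growth-rescue viability read-out: after 48 h at the non-permissive 37C in glycerol/ethanol YPEG, yeast mitochondrial fusion mutants are measured by CellTiterGlo luminescence; compounds (23 nl pinned per well) restoring growth score as division inhibitors or fusion activators.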
IDH1 R132H inh: inhibitors of human mutant IDH1 R132H. IDH1-R132H enzyme, NADPH consumption, diaphorase/resazurin fluorescence. Potency, µM (titrated, usually from 76.6 µM), without a hit: at the highest dose activity change, negative = inhibition, most hits filed as inhibitors. hit rate 0.093% among 390,000. O75874; also: potency is read from the fitted curve at half-maximal effect; % is scaled to controls: 0 for no effect and ±100 for the full control effect; nearly all actives have a fitted effect of over 65% in size
Target sequence (O75874 whole entry R132H, stated change not applied): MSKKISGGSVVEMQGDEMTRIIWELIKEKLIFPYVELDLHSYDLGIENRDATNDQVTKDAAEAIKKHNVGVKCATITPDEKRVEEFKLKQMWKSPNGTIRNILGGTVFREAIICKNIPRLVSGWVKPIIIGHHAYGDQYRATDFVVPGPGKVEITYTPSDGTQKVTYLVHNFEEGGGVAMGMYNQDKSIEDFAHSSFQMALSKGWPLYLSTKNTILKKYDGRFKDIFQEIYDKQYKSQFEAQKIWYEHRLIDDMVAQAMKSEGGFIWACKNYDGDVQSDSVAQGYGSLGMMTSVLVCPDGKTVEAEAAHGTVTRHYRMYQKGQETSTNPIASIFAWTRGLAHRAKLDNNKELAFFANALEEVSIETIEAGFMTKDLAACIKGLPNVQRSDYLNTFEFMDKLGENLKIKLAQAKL
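IDH1-R132H (0.5 ug/mL) preincubated 30 min with compound, then NADPH (0.016 mM) and alpha-KG (2 mM) added; 80 min at RT, pH 7.5. Remaining NADPH coupled via diaphorase/resazurin to fluorescence (540/590 nm); concentration-response curves normalized to no-enzyme control.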
LDHA block: inhibitors of human lactate dehydrogenase A | P00338 | purified LDHA, NADH/diaphorase-resazurin fluorescence; hits give low values | activity change, % (values are at about 110 or 230 µM) | hit rate 0.15% among 480,000 | AID 1347041; in the data active = activity change below about -30%; inconclusive = mostly about -25% to -30%;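 also: plate controls were DMSO wells for no effect and wells without enzyme for full effect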
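Human LDH5 (2 nM) was incubated with 0.06 mM NADH and 0.2 mM pyruvate for 5 min at room temperature in Tris pH 7.4. Remaining NADH was coupled through diaphorase/resazurin, and resorufin fluorescence was read at 0 and 20 min.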
* = called active by the depositor; i = inactive; ? = inconclusive; . = not tested or not shown; ! = a repeat was not active; [ ] = remark or other dose. Unless noted, calls follow the shape of the dose curve; as a rule, active = well fitted curve in the direction sought with a large enough effect; inconclusive = small, poorly fitted or top-dose-only effect, or another doubt; inactive = no such curve, though single readings can be large; an effect the other way counts as inactive or inconclusive.

SMILES	ASM inhibitor	ClpP mod	RGS4 inhibitor	Mito fusion act	IDH1 R132H inh	LDHA block
Cc1ccc(NC(=O)COc2cccc(/C=C3\SC(=S)N(CCC(=O)O)C3=O)c2)cc1Cl	?	0%	7%[11.4 µM]	16%	-12%	-36*
Cc1ccc(NC(=O)c2ccc3ccccc3n2)cc1Cl	.	.	.	.	.	11
COC(=O)c1c(NC(=O)c2c(-c3ccccc3Cl)noc2C)sc2c1CCC2	-9%	32µM*	-9%	2%	5%	-4
COc1cccc(-c2nn(-c3ccccc3)cc2C(=O)NCC(C)(C)N2CCOCC2)c1	.	.	.	.	.	-31*
Cc1ccc2nc(-c3ccncc3)cc(-c3ccccc3)c2c1	-19%	?	20%	3%	?	-8
Cc1ccccc1OCC(=O)Nc1ccc2c(c1)nc(Cn1cccn1)n2CC(C)C	.	.	.	.	.	10
CC(C)(C)C1(O)C(=O)Nc2ccccc21 (stereo not drawn)	.	.	.	.	.	12
Cc1onc(-c2ccccc2)c1C(=O)Nc1ccc2c(C)cc(=O)oc2c1	104%	16µM*	-2%	-4%	0%	-8
O=C(NC1CCCCCC1)c1nn(-c2ccccc2)c(=O)c2ccccc12	.	.	.	.	.	-2
COCC(C)n1c(SCC(=O)N2CCc3ccccc3C2)nc2ccccc2c1=O (stereo not drawn)	7%	13µM*	-8%	-10%	-5%	-9
O=C1CC(c2cccc(Cl)c2)Cc2nc3nc(C(F)(F)F)nn3cc21 (stereo not drawn)	.	.	.	.	.	-7
CC(C)(C)c1cc(C#N)cc(C(C)(C)C)c1O	.	.	.	.	.	-5
CC(C)CCN1CCCC1C(=O)O (stereo not drawn)	.	.	.	.	.	-1
CCN(CCCn1c(=S)[nH]c2ncccc2c1=O)c1ccccc1	-2%	-2%	-32%	-3%	14%	-6
Cc1ccc(C(=O)Nc2cccc(-c3nc4ccccc4s3)c2C)cc1	.	.	.	.	.	-2
Cc1cc(C)c(C(=O)c2sc(Nc3cccc(F)c3)nc2N)cc1C	.	.	.	.	.	10
CC(=O)Nc1ccc(C2C(C#N)=C(N)OC3=C2C(=O)CC(C)(C)C3)cc1 (stereo not drawn)	.	.	.	.	.	10
Cc1cccc(CNC(=O)c2ccc(N3Cc4ccccc4Oc4ncccc43)s2)c1	.	28µM*	-13%	.	1%	-3
COC(=O)c1ccc(COc2ccc3c4c(c(=O)oc3c2)CCC4)o1	79%	3.2µM*	11%	3%	3%	-11
COc1cccc2[nH]c3c(N4CCc5ccccc5C4)ncnc3c12	-2%	.	7%	0%	9%	2
CC(=O)Nc1cccc(NC(=O)CCc2c(C)[nH]n(-c3ccc(F)cc3)c2=O)c1	.	.	.	.	.	3
Cc1sc2ncnc(Sc3nnnn3-c3ccccc3)c2c1C	-4%	32µM*!	-12%	0%	7%	-1
Cc1cc(C)c(C(=O)Nc2ccccc2C)c(SCC(=O)NC2CCCCC2)n1	.	.	.	.	.	3
Nc1nc(O)c(Sc2ccccc2[N+](=O)[O-])c(=O)[nH]1	-1%	.	-24%	2%	-1%	-52*
CCOC(=O)N1CCN(c2nc3ccccc3nc2C(C#N)S(=O)(=O)c2ccc(C)cc2)CC1 (stereo not drawn)	37%	32µM*	4%	4%	5%	5
SMILES	ASM inhibitor	ClpP mod	RGS4 inhibitor	Mito fusion act	IDH1 R132H inh	LDHA block
Cc1cc(C)c(C(=O)C(C)Oc2cccc(C#N)c2)cc1C (stereo not drawn)	.	.	.	.	.	4
O=C(CSc1nc2cc(Cl)ccc2o1)NCc1ccco1	.	.	.	.	.	7
CC1CCCCN1CC(=O)Nc1ccc2c(c1)OC(F)(F)O2 (stereo not drawn)	-2%	.	17%	17%	-7%	-6
COc1cc(OC)cc(-c2cc3ccccc3c(=O)o2)c1	28%	28µM*	-15%	.	0%[38.3 µM]	-1
O=C(Nc1nc2nccc(-c3ccccc3)n2n1)c1ccc(F)cc1	0%	28µM*	-12%	3%	0%	-2
COc1cccc(-c2coc3cc4oc(=O)c(CCC(=O)O)c(C)c4cc23)c1	23%	0%	-17%	22µM*	?	-4
Cc1ccc(C(=O)N/N=C/CCc2ccccc2)cc1C	.	.	.	.	.	1
COc1ccccc1CNC(=O)C1CCCN(c2nc3ccccc3n3cccc23)C1 (stereo not drawn)	.	13µM*	11%	.	-15%	?
O=C(CN1C(=O)S/C(=C\c2ccccc2Cl)C1=O)NCCCn1ccnc1	2%	.	13%	4µM*	-3%	-4
Cc1c(-c2nsc(NC(=O)c3ccc(Cl)cc3)n2)nnn1-c1ccc(C(C)C)cc1	.	25µM*	20%	.	-13%	-7
CC(Nc1cc(N2CCNCC2)ccc1[N+](=O)[O-])c1ccccc1 (stereo not drawn)	-25%	28µM*	-44%	-15%	8%	-3
COc1ccccc1OCCC(=O)NC12CC3CC(CC(C3)C1)C2	.	.	.	.	.	0
CSc1ccc(CCNC(=O)CCc2c(C)nc3c(c(C)nn3-c3ccccc3)c2C)cc1	.	-6%	1%	.	-10%	-1
O=c1[nH]c(=S)[nH]c2c1C(c1ccc(Br)cc1)c1c([nH]c(=S)[nH]c1=O)O2	-12%	.	?	14%	0%	-77*
COc1cc2[nH]c(=O)n(CCCCCC(=O)NCCCN3CCCC3=O)c(=O)c2cc1OC	5%	28µM*	-2%	-6%	11%	-6
O=C(COc1ccccc1)Nc1cccc(-c2nc3cc4ccccc4cc3[nH]2)c1	246%	6.3µM*	-7%	-5%	9%	0
Cc1[nH]nc2c1C(=O)CC(C)(C)C2	1%	-1%	9%	-5%	10%	-4
Cc1csc2nc(COc3cccc(NC(=O)c4ccccc4F)c3)cc(=O)n12	.	?	-26%	.	10%	2
CCc1c(C)c2ccc(O)c(CN(C)C)c2oc1=O	i	-34%	-6%	-5%	14%	5
Cc1ccc(C(=O)C(c2ccccc2)N2Cc3ccccc3C2=N)cc1 (stereo not drawn)	-19%	3.2µM*	-5%	?	6%	-3
C=CCN1CN(S(=O)(=O)c2cccs2)c2nc3ccccc3nc21	26%	25µM*	-13%	7%	2%	2
O=C(Nc1ccc2oc(-c3ccccc3)nc2c1)C1CCCO1 (stereo not drawn)	2%	-1%	-6%	18%	4%	-8
